Screening data as filed in PubChem.
NPR1 antag = Natriuretic polypeptide receptor (hNpr1) antagonism - Primary qHTS; Atrial natriuretic peptide receptor 1 (Homo sapiens), P16066; Potency, µM (doses to about 46.3 µM), hits mostly inhibitors; actives 1.6% (n = 76,000); HEK293 hNpr1 GloSensor cGMP, ANP-stimulated luminescence; calls by dose curve; further: nearly all actives have a fitted effect of over 60% in size
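HEK293 cells stably expressing human Npr1 and cGMP GloSensor pGS-40F, loaded 2 h with 2% GloSensor reagent, given compound 30 min at room temperature. Luminescence read before and 20 min after 0.1 nM hNppA.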
NIH3T3 tox = Cytotoxic Profiling in NIH 3T3 Cell Line of Diverse Libraries Using Quantitative High-Throughput Screening. NIH 3T3 viability, CellTiter-Glo ATP luminescence, 48-72 h. Potency, µM (titrated, usually from 96.7 µM), actives largely listed as inhibitors. actives 4.3% (n = 94,000); further: nearly all actives have a fitted effect of over 55% in size
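Luminescent ATP readout (CellTiter-Glo, 10 min RT) after 48 or 72 hr compound exposure of NIH 3T3 cells seeded at 400 cells/well in 1536-well format; quantitative HTS.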
HEK cytotox = Cytotoxic Profiling in HEK 293 Cell Line of Diverse Libraries Using Quantitative High-Throughput Screening. HEK 293 viability, ATP luminescence (CellTiter-Glo), 48-72 h. actives 6.6% (n = 94,000). Potency, µM (top dose mostly 115 µM), actives largely listed as inhibitors; further: nearly all actives have a fitted effect of over 60% in size
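Pintool-delivered compounds were incubated with HEK 293 cells (250 cells/well) at 37 degree Celsius for 48 or 72 hr. ATP-dependent luminescence (CellTiter-Glo) then reported remaining viable cells.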
Luciferase inh = Firefly luciferase inhibition profiling of diverse chemical library using quantitative high-throughput screening. Luciferin 4-monooxygenase (Photinus pyralis), P08659. purified P. pyralis luciferase, luminescence, biochemical. Potency, µM (titrated, usually from 115 µM), hits mostly inhibitors. actives 2.5% (n = 76,000); further: nearly all actives have a fitted effect of over 65% in size
Target sequence (P08659 whole entry, looked up): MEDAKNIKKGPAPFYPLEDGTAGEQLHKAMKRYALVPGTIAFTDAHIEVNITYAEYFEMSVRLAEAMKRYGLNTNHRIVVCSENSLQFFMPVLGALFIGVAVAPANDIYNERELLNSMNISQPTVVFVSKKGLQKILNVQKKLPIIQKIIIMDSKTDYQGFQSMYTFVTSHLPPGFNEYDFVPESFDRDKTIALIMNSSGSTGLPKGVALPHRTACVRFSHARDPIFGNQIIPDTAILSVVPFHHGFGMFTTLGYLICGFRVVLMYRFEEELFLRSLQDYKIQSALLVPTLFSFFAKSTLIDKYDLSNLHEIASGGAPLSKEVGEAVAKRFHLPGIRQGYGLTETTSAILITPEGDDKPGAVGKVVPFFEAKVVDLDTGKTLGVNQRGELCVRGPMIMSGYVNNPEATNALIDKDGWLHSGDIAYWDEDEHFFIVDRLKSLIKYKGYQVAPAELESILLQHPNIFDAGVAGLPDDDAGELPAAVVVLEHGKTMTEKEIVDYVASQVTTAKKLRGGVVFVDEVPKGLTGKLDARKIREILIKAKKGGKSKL
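Purified P. pyralis luciferase (10nM final) in 50mM Tris acetate pH 7.5, 10mM Mg acetate, 0.01% Tween-20, 0.05% BSA with 10uM D-luciferin and 10uM ATP. Compounds titrated qHTS. Luminescence imaged on CCD.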
Hits are given with their value; n = inactive; u = inconclusive; x = no result given. Rows were chosen to be rich in hits. Some 11% of all compounds tested hit in one or more screens of this group. Unless noted, the call rests on the fitted dose curve; in most records, active means well fitted curve in the direction sought with a large enough effect; inconclusive means small, poorly fitted or top-dose-only effect, or another doubt; inactive means no such curve, though single readings can be large; an effect the other way counts as inactive or inconclusive.

SMILES	NPR1 antag	NIH3T3 tox	HEK cytotox	Luciferase inh
CS(=O)(=O)CCN1CCN(C(=O)c2cccc(-c3ncc[nH]3)c2)CC1	n	n	n	n
O=C(c1cc(-c2ccccc2)n[nH]1)N1CCCC(Cc2noc(-c3cccnc3)n2)C1 (stereo unspecified)	n	u	n	n
Cn1cc(-c2cc(=O)c3ccnc(NCc4ccc5c(c4)OCO5)c3o2)cn1	n	25.1µM	u	u
Cc1nc(CN2C[C@H](C(=O)Nc3cccc(Cl)c3)C[C@@H]2c2ccc(F)cc2)cs1	u	50.1µM	50.1µM	n
Cc1ccc([S+](=O)([O-])NC2CCCN(c3ccc4nnc(-c5ccccc5)n4n3)C2)cc1 (stereo unspecified)	x	u	25µM	x
Cn1ncc2c(C(=O)N3CCOCC3)cc(-c3ccc(C(F)(F)F)cc3)nc21	x	u	n	x
CNC(=O)c1ccc2c(c1)NC(C)(COc1ccccc1)CO2 (stereo unspecified)	n	u	u	n
O=C(NC1CCN(CCn2nc3n(c2=O)CCCC3)C1)c1ccncc1 (stereo unspecified)	x	n	n	x
Cc1ccc(-n2c(C3CCN(C(=O)c4ccc(F)c(Cl)c4)CC3)n[nH]c2=O)cc1	n	13µM	n	n
CC(=O)Nc1ccc(CN2CCC[C@H]2c2nc(-c3ccnc(N4CCC(C(N)=O)CC4)c3)no2)cc1	n	n	u	n
O=C(O)CCn1ncc2cc(OCc3ccc(-c4cncnc4)cc3)ccc21	n	45µM	n	50µM
O=C(Nc1ccccc1F)N1CCC(Oc2ncccc2C(=O)N2CCOCC2)C1 (stereo unspecified)	n	n	n	n
Cc1cccc(C(=O)N2CCCC(N3CCN(c4cccc(C(F)(F)F)c4)CC3)C2)c1 (stereo unspecified)	n	n	u	n
CN1CC(C(=O)NCc2ccc(F)cc2)NC1=O (stereo unspecified)	x	n	n	x
Cc1cc(C)cc(-c2ccc(CN3CCCC(NC(=O)c4ccc(C(F)(F)F)cc4)C3)cc2)c1 (stereo unspecified)	x	n	n	x
O=C(NCc1ccccc1)c1ccc2nnc(-c3ccoc3)n2c1	x	u	n	x
O=C(NCc1cccc(Cl)c1)C1CCN(C(=O)c2ncn3c2COC(c2ccccc2)C3)CC1 (stereo unspecified)	n	n	n	20µM
O=C(c1ccc(C(F)(F)F)cc1)N1CCC(C(=O)N2CCC(N3CCCC3=O)CC2)CC1	x	n	n	x
O=C(NC1CCN(Cc2ccc(-c3ccsc3)cc2)C1)c1cccc(Cl)c1 (stereo unspecified)	x	u	44.7µM	x
CC(C)c1noc(C2Cc3ccccc3N2C(=O)NC2CCCC2)n1 (stereo unspecified)	n	32µM	n	n
Cc1ccc(-c2cn3c(n2)CO[C@@H](CNC(=O)C2CCCC2)C3)cc1	n	n	u	n
COCCNC(=O)C1CCCN1c1nccc(Nc2ccccc2F)n1 (stereo unspecified)	x	n	n	x
O=C1CC(c2ccccc2)N(C(=O)CCc2ccccc2)CCCCCCN1 (stereo unspecified)	n	u	n	n
CC(C)CNC(=O)c1cc(-c2ccsc2)nc2c1cnn2C	x	u	70.8µM	x
Cc1cc(CNC(=O)c2ccc(S(N)(=O)=O)cc2)c2[nH]c(C)c(C)c2c1	n	n	n	n
SMILES	NPR1 antag	NIH3T3 tox	HEK cytotox	Luciferase inh
O=C(Cn1cccc1-c1nc(-c2ccc3c(c2)OCO3)no1)N1CCCc2ccccc21	n	n	u	n
CCCCn1c(CN(C)Cc2cnn(-c3ccccc3C)c2)cnc1S(=O)(=O)CC	n	u	u	n
CCn1ncc(N2CCCC(CC(=O)NC3CCN(C)CC3)C2)cc1=O (stereo unspecified)	x	n	n	x
Cc1nc(CN2C[C@H](C(=O)Nc3ccc(F)cc3)C[C@@H]2c2ccc(F)cc2)cs1	n	100µM	100µM	n
Cc1cc(NC(=O)c2ccc3c(c2)OCCN(C2CCC2)C3)ccc1F	n	u	u	22.4µM
CNC(=O)c1cc(C2CC2)nc2c1c(C1CCN(C(=O)c3ccccc3C)C1)nn2C (stereo unspecified)	x	n	n	x
COc1ccc(C(=O)N2CCn3c(nnc3C3CC3)C2)cc1	n	n	n	n
O=C(C[C@@H]1CCNC[C@@H]1Cc1cc(-c2ccc(F)cc2)on1)NCc1ccc(F)cc1	n	40µM	79µM	n
O=c1ncn(CC2CC2)c2ccc(-c3ccc(F)cc3F)nc12	n	100µM	n	n
O=C(CCc1ccccc1)N1CCC(N2C(=O)[C@H]3CN(Cc4ccccc4)C[C@H]3C2=O)CC1	x	n	u	x
Cc1ccc(-c2cc3c(=O)n(CCNC(=O)c4cc(F)ccc4F)ccn3n2)c(C)c1	n	n	n	u
c1ccc(CCCc2noc(-c3ccc(N4CCCNCC4)nc3)n2)cc1	n	u	22.4µM	u
CC(C)c1nc2c(c(-c3ccc(O)cc3)n1)CN(Cc1ccc(F)cc1)CC2	n	u	89µM	n
O=C(NC1CCC1)[C@@H]1CCCN1c1ccnc2ccnn12	x	u	n	x
O=C(NCc1cccc(Br)c1)c1noc(-c2ccc(F)cc2)n1	n	31.6µM	25.1µM	u
COc1ccc(NC(=O)CCC2CCN(C(=O)c3ccccc3)CC2)c(OC)c1	n	n	u	n
COc1ccccc1-c1cccc(CN2CCC(N[S+](=O)([O-])c3ccccc3)CC2)c1	x	31.6µM	39.8µM	x
COc1ccccc1C(=O)NC1CCN(c2ccc3nnc(C4CC4)n3n2)C1 (stereo unspecified)	x	n	u	x
CC(=O)Nc1ccc(CN2CCN3C(=O)N(Cc4ccc(C)cc4)C[C@H]3C2)cc1	n	n	79µM	n
O=C(NC1CCN(Cc2ccc(-c3ccsc3)cc2)C1)c1ccc(Cl)cc1 (stereo unspecified)	x	n	n	x
COc1cccc(CNC[C@H]2O[C@H](Cc3cc(-c4ccccc4)on3)CC[C@@H]2O)c1	n	u	112µM	n
COc1ccc(CNC(=O)c2noc(-c3ccc(C)cc3)n2)cc1OC	12.6µM	u	u	u
O=C(c1cc(F)ccc1F)N1CCCC(c2nnnn2-c2ccccc2)C1 (stereo unspecified)	x	n	n	x
Cc1noc(C)c1-c1cc2c(cc(C)n2CCN(C)C)c(-c2ccnn2C)n1	n	44.7µM	u	n
COc1ccc(S(=O)(=O)N2CCc3c(C(=O)NCCc4cccs4)cccc32)cc1	u	n	25µM	n
COc1ccc(CCN(Cc2ccccc2F)CC2(O)CCCNC2)cc1 (stereo unspecified)	n	25µM	25µM	n
COc1ccc2ccccc2c1CNC1CCN(c2ccc(C(=O)N3CCOCC3)cc2)CC1	n	n	n	n
Cn1ncc2c(C(=O)NCc3cccc(C(F)(F)F)c3)cc(-c3ccc([S+](C)(=O)[O-])cc3)nc21	x	n	n	x
O=S(=O)(c1ccc(Cl)cc1)c1nnn2c1nc(NCc1ccc(F)cc1)c1ccccc12	x	32µM	u	x
